Compound activity: PubChem BioAssay, National Center for Advancing Translational Sciences (NCATS)
Most compounds without a hit are left out; they make up all but 4.3% or so of the library.
uPA generation: cell surface uPA generation inhibition; AID 540303; hit rate 0.31% among 330,000; cell surface uPA generation assay, qHTS; Potency, µM (highest dose often 38.3 µM), most hits filed as inhibitors; active = well fitted inhibition curve with a large enough effect; inconclusive = small, poorly fitted or top-dose-only effect; inactive = no such curve, though single readings can be large or run the other way; tested in mouse RAW 264.7 cells; note: nearly all actives have a fitted effect of over 55% in size
SW480 rerep: induces DNA re-replication in SW480 colon adenocarcinoma cells; SW480 DNA re-replication, Hoechst DNA content imaging, 48 h; Potency, µM (doses to about 46.1 µM), hits mostly activators; hit rate 1.8% among 340,000; AID 624297; note: nearly all actives have a fitted effect of over 55% in size
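First, 250 cells per well were seeded. Next, compound or vehicle (23 nL) was pinned in, plates sat 48 hr at 37 C. Finally Hoechst was added for 40 min before fluorescence scanning.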
MCF10A rereplic: DNA re-replication induction in MCF 10a cells; MCF 10A DNA re-replication, Hoechst nuclear intensity, 48 h; Potency, µM (highest dose often 46.1 µM), hits mostly activators; hit rate 2.9% among 350,000; AID 624296; note: nearly all actives have a fitted effect of over 50% in size
Giardia kill: Giardia lamblia killing | Giardia lamblia trophozoite viability | activity change, % at 7.66 µM, hits read low | hit rate 0.15% among 340,000 | AID 540267; in the data active = activity change below about -80%; inconclusive = between about -30% and that limit;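 note: parasites exposed to compound for two days anaerobically before the ATP read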
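Each well holds 100 Giardia trophozoites and compound. After two days (48 hrs) at 37 deg C in anaerobic conditions, ATP is quantified by luminescence.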
Hits are given with their value; 0 = inactive; ? = inconclusive; - = no result shown; ! = repeats disagree; [ ] = remark or other dose. Unless noted, calls come from the whole dose curve; as a rule, active = well fitted activation curve with a large enough effect; inconclusive = small, poorly fitted or top-dose-only effect; inactive = no such curve, though single readings can be large or run the other way.

SMILES	uPA generation	SW480 rerep	MCF10A rereplic	Giardia kill
CCCN1CCC(=NNc2ccc(S(=O)(=O)N3CCOCC3)cc2[N+](=O)[O-])CC1	0	7.3µM	7.3µM	0
Clc1cc(Cl)c(Cl)cc1Cl	0	0	0	0
Cc1c(N/N=C(\C#N)C(=O)c2ccc(Cl)cc2)c(=O)n(-c2ccccc2)n1C	0	9.2µM	2.9µM	0
O=C1Nc2cccnc2N(C(=O)CCl)c2ccccc21	0	15µM	15µM	0
CC(C)(C)N=C1NN=C(c2cc3ccccc3o2)CS1	0	12µM	?	0
N=C1C(=O)OCC1c1ccccc1NC(=O)Nc1ccccc1 (stereo unspecified)	0	0	0	0
Cc1cccc(C=Nc2ccccc2C(N)=O)c1	-	5.8µM	3.7µM	0
O=S(=O)(O)CC(S)CS (stereo unspecified)	-	0	0	-
OCCN1CC(O)C(O)C(O)C1CO (stereo unspecified)	-	0	0	-
CCCOc1c(Br)cc(C2C3=C(CCCC3=O)N(CC)C3=C2C(=O)CCC3)cc1OC	0	16µM	?	0
CSc1ccc(/C=N/NC(=O)c2cccs2)cc1	0	0	0	0
Cc1cc(C(=O)COC(=O)c2cccnc2Cl)c(C)n1C	8.91µM	0	0	?
CC(C)c1ccc(C(=O)Nc2cccnc2)cc1	0	0	0	0
Nc1nccs1	-	0	0	-
COc1ccc(/C=N/Nc2ccc([N+](=O)[O-])cc2)cc1O	0	16µM	12µM	0
CON(C)C(=O)/C=C/c1ccc([B-](F)(F)F)cc1	0	?	0	0
CC(=O)N1CCN(S(=O)(=O)c2cccc(C(=O)OCC(=O)N3CC(=O)Nc4ccccc43)c2)CC1	0	0	0[9.22 µM]	0
O=C(CN1C(=O)/C(=C/c2ccccc2F)SC1=S)NC1C=CS(=O)(=O)C1 (stereo unspecified)	0	0	0	0
N#CC1=C(N)C(C#N)(C#N)[C@H](c2ccoc2)[C@H]2CN(Cc3ccccc3)CC=C12	0	16µM	7.3µM	0
O=[N+]([O-])c1ccc(-c2ccc(/C=N/Nc3nc(N4CCCC4)nc(N4CCCC4)n3)o2)cc1	0	?	?	0
O=C1NC(CCc2ccccc2)C(=O)N1CCOc1ccccc1 (stereo unspecified)	0	0	6.51µM	0
NS(=O)(=O)c1ccc(CCN2C(=O)/C(=C\c3ccc(Cl)cc3)SC2=S)cc1	?	?	10µM	0
COC(=O)c1ccc(/C=C(\C#N)C(=O)NC(C)c2ccccc2)cc1 (stereo unspecified)	0	?	18µM	0
NC1=NC(=O)/C(=C/c2cn(CCC(=O)O)nc2-c2ccc(Cl)cc2)S1	0	0	0	0
O=C(Nc1ccc2oc(=O)ccc2c1)c1ccc(-c2cccc(Cl)c2)o1	0	?	0	0
SMILES	uPA generation	SW480 rerep	MCF10A rereplic	Giardia kill
N#CCSc1nc2c(c(=O)n1Cc1ccco1)C1(CCCC1)Cc1ccccc1-2	0	0	13µM	0
O=C(Nc1cccc(-c2csc(Nc3ccc(Cl)cc3)n2)c1)c1ccccc1	?	0	0	0
O=C(CCC(=O)Nc1ccc(F)cc1)N/N=C/c1ccc(O)cc1	0	0	0	0
Cc1cccc(CN2CC34CCC(CC3S2(=O)=O)O4)c1 (stereo unspecified)	-	-	-	0
O=S(=O)(N/N=C/c1ccccc1OCc1ccc(Cl)cc1)c1ccccc1	0	?	3.3µM	0
NC(=S)N/N=C/c1cn(-c2ccccc2)nc1-c1cccnc1	0	0	0	0
CC(C)(C)C(=O)Oc1ccc2cc(-c3ccc4ccccc4n3)c(=O)oc2c1	0	23µM	6.5µM	0
O=C(CSc1nc2ncc(Cl)cc2[nH]1)c1c[nH]c2ccccc12	0	0	23.1µM	0
COc1cccc(-c2nc(=S)c3c(n2Cc2ccco2)CCCC3)c1	0	0	21µM	0
CC(=O)c1cccc(NC(=O)Cn2nc(-c3ccc(Cl)cc3)ccc2=O)c1	?	0	0.58µM	0
O=C(NC1CC(=O)N(c2ccc3c(c2)OCCO3)C1)c1c(F)cccc1Cl (stereo unspecified)	-	-	-	0
CCn1c(SCc2c(Cl)cccc2Cl)nc2nc3c(cc2c1=O)CCCC3	0	?	23.1µM	0
COc1ccc(C(=O)CSc2nnc(CCc3ccccc3)n2-c2ccccc2)cc1	0	0	7.3µM	0
